We go through 37 compounds from PubChem BioAssay AID624481 (The Scripps Research Institute Molecular Screening Center, 2012).

Values without a mark were called inactive. Calls of active or inactive are those of the source. No stated cut-off is given here; in the data, active means inhibition above about 50%; inactive means the rest.

In the assay the target is Prolyl endopeptidase-like (Mus musculus) (UniProt Q8C167). The assay is described as follows: purified PREPL inhibitors, PREPL inhibitor project, biochemical, gel-based competitive ABPP, fluorescence, HTS hits (AID 624481). The note with it: at 20 µM, hits give high values.
Chain of Prolyl endopeptidase-like (Mus musculus) (Q8C167 whole entry, looked up): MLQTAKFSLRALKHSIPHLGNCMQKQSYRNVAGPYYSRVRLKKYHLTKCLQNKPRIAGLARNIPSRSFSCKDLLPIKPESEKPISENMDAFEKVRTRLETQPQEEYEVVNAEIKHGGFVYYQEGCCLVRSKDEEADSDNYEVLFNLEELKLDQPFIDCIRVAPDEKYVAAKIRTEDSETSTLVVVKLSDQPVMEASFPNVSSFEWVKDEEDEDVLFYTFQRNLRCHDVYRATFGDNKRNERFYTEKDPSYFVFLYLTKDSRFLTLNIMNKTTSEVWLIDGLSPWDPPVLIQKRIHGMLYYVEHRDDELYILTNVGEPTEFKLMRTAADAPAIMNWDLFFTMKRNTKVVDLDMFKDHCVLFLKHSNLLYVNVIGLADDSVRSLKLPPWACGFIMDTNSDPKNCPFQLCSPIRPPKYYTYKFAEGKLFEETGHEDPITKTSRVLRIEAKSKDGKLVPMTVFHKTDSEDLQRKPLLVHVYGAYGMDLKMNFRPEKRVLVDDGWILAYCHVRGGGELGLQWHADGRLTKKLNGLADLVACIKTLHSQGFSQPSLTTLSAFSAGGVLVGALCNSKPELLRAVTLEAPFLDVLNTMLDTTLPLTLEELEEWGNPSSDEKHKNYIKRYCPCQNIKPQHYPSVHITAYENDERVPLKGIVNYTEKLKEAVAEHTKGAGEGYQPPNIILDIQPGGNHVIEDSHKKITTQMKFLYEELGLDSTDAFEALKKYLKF
For `COc1cccc(N=Nc2c(N)[nH]n3c(=O)c4c(nc23)CCCC4)c1`, the inhibition is 93% (active).
Turning to `CN1CCN(c2ccc(NC(=O)COc3ccc4ccccc4c3)cc2)CC1`, the inhibition was -21%.
As for `COc1ccc(Cn2c(SCc3ccccc3C)nc3cc(OC)c(OC)cc3c2=N)cc1`, the inhibition was 52% (active).
`COc1cc2[nH]c3c(N4CCN(c5ccccn5)CC4)ncnc3c2cc1OC`: the inhibition was 1%.
Under `COc1ccc(N2CCN(c3cc(C)nc4ccc(OC)cc34)CC2)cc1` stands -69%; under `C#CCOCCOCCOCCNc1nc(N2CCN(C(=O)[C@H](Cc3cc4ccccc4[nH]3)n3cc([C@@H](N)CC(C)C)nn3)CC2)nc(N2CCN(C(=O)[C@H](Cc3cc4ccccc4[nH]3)n3cc([C@@H](N)CC(C)C)nn3)CC2)n1`, -82%.
Regarding `Cc1ccccc1C(=O)N1CCN(c2ccc(NC(=O)CSc3ccc(Cl)cc3)cc2)CC1`, the inhibition was -27%.
In the case of `C[C@H](CO)N1C[C@H](C)[C@H](CN(C)Cc2ccccc2)Oc2c(NC(=O)Nc3ccc(F)cc3)cccc2C1=O`, the inhibition is -56%.
Regarding `CC[C@@H](C)[C@@H]1CN([C@@H](CN2CCC[C@H]2CN2C(N)=NC[C@H]2C(C)C)C(C)C)C(=N)N1CCCC1CCCC1`, the inhibition is -53%.
Consider `CCC(=O)c1ccc2c(c1)N(CCCN(C)C)c1ccccc1S2`, for which the inhibition was 9%.
For the compound `c1ccc(-c2nc(N3CCCCCC3)c3ccccc3n2)nc1`, the inhibition is -104%.
`CN(C)c1ccc(NC(=O)c2ccc(Cn3cc([N+](=O)[O-])cn3)cc2)cc1`: the inhibition was -9%.
For `O=C(Cc1ccc(Cl)cc1)Nc1ccc(N2CCN(C(=O)c3ccco3)CC2)cc1`, the inhibition is -61%.
In the case of `C#CCOCCOCCOCCNc1nc(N2CCN(C(=O)CCCCCCCCCCNC(=O)Cn3cc(CCCCCN)nn3)CC2)nc(N2CCN(C(=O)CCCCCCCCCCNC(=O)[C@H](CO)n3cc(CCCSC)nn3)CC2)n1` it was 31%; in that of `O=C(C1=C[C@@H](c2ccc(C(F)(F)F)cc2)C[C@@H](OCc2ccc(CO)cc2)O1)N1CCN(Cc2ccc3c(c2)OCO3)CC1`, -49%; in that of `O=C(C1=C[C@@H](c2ccc(Br)cc2)C[C@@H](OCc2ccc(CO)cc2)O1)N1CCN(Cc2ccc3c(c2)OCO3)CC1`, -105%.
Take `COc1cccc(C2CC(c3ccc(C)cc3)Nc3nc(N)nn32)c1` (configuration not stated): the inhibition is -27%.
With `CN(C)c1ccc(C(CNC(=O)c2ccc(-c3ccccc3)cc2)N2CCOCC2)cc1` (configuration not stated), the inhibition is -7%.
With `CCCCCCCCCCCCCCCC[n+]1cccc(C(=O)N(CC)CC)c1`, the inhibition was 10%.
In the case of `CNc1oc(-c2ccccc2Cl)nc1P(=O)(c1ccccc1)c1ccccc1` it was 10%.
As for `COc1cc2nc(Nc3ccc(C)c(C)c3)nc(N)c2cc1OC`, the inhibition was 0%.
For the compound `C=CC[n+]1c(-c2ccc(Cl)cc2Cl)csc1Nc1ccc(NC(C)=O)cc1`, the inhibition is -43%.
Under `O=C(c1cc([N+](=O)[O-])ccc1Cl)N1CCN(c2ccc([N+](=O)[O-])cc2)CC1` stands -51%; under `COc1ccc(CCNC(=O)c2cc3c(=O)n4cccc(C)c4nc3n(CCCN3CCOCC3)c2=N)cc1`, -87%; under `C#CCOCCOCCOCCNc1nc(N2CCN(C(=O)[C@H](Cc3ccc(O)cc3)n3cc([C@@H](N)CC(C)C)nn3)CC2)nc(N2CCN(C(=O)[C@H](Cc3cc4ccccc4[nH]3)n3cc([C@@H](N)CC(C)C)nn3)CC2)n1`, -77%.
With `Cc1cccc(OCC(=O)Nc2ccc(N3CCN(C(=O)c4ccccc4)CC3)cc2)c1C`, the inhibition was -8%.
Turning to `COc1ccc2cc1Oc1ccc(cc1)CC1c3c(cc(OC)c4c3Oc3cc5c(cc3O4)CCNC5C2)CCN1C` (configuration not stated), the inhibition was -113%.
For `C#CCOCCOCCOCCNc1nc(N2CCN(C(=O)[C@H](Cc3cc4ccccc4[nH]3)n3cc([C@@H](N)C(C)CC)nn3)CC2)nc(N2CCN(C(=O)[C@H](CCCCN)n3cc([C@@H](N)CC(C)C)nn3)CC2)n1` (some centres not stated), the inhibition is -29%.
Consider `C#CCOCCOCCOCCNc1nc(N2CCN(C(=O)C(Cc3cc4ccccc4[nH]3)n3cc(C(N)C(C)CC)nn3)CC2)nc(N2CCN(C(=O)C(Cc3cc4ccccc4[nH]3)n3cc(C(N)C(C)CC)nn3)CC2)n1` (configuration not stated), for which the inhibition is -161%.
Take `Nc1nn(-c2ccccc2)c(N)c1N=Nc1cccc(F)c1`: the inhibition is 0%.
Consider `CN(C)c1ccc(C=NNC(=S)NCc2ccccc2)cc1`, for which the inhibition is -20%.
On to `C#CCOCCOCCOCCNc1nc(N2CCN(C(=O)C(Cc3ccc(O)cc3)n3cc(C(N)CC(C)C)nn3)CC2)nc(N2CCN(C(=O)C(Cc3cc4ccccc4[nH]3)n3cc(C(N)Cc4ccc(O)cc4)nn3)CC2)n1` (configuration not stated), for which the inhibition is -100%.
Take `Cc1ccsc1C=NN=C1C(=O)Nc2ccccc21`: the inhibition is -90%.
As to `COCCn1c(-c2ccc(Br)cc2)csc1=Nc1cccnc1`, the inhibition is 43%.
In the case of `CCN1C(=O)/C(=C\N2CCN(c3ccccc3)CC2)SC1=S` it was -14%; in that of `O=C(C1=C[C@@H](c2ccc(C(F)(F)F)cc2)C[C@@H](OCCCCO)O1)N1CCN(Cc2ccccc2)CC1`, -70%; in that of `COc1ccc(C(=O)c2coc3ccc(O)c(CN4CCCC4)c23)cc1`, -31%.

Usually inhibition stands for the change of the read-out against control, counted positive when it falls.
